From PubChem BioAssay (NCI) come the findings set out here.

Compounds without any hit were thinned out: in the full panel of roughly 83,000, 20% have a hit.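 The test compound was applied at a single concentration to cells in 96-well plates for 48 hours, and percent growth was recorded.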 Unmarked numbers belong to inactive results. The source made the active and inactive calls. The calls were made as follows: active = growth percent below 10; inactive = the rest.

Test systems include SK-MEL-2 melanoma; EKVX NSCLC; SN12C renal; UO-31 renal; TK-10 renal; ACHN renal; CAKI-1 renal; A498 renal; CCRF-CEM leukemia; MOLT-4 leukemia; SR leukemia; OVCAR-8 ovarian; OVCAR-5 ovarian; OVCAR-4 ovarian; SK-OV-3 ovarian; IGROV1 ovarian; OVCAR-3 ovarian; HS 578T breast; NCI/ADR-RES ovarian.
Holding throughout (experiment): NCI-60 one-dose screen, 48 h (100 = growth as untreated, 0 = no growth, -100 = all killed)
Conditions in all cases: 10 µM unless noted

In the case of `CN(C)CCN1CCN(c2ncccc2C2Nc3ccccc3-n3cccc32)CC1` (configuration not stated), the growth in the test on SK-MEL-2 melanoma is 124%; in the test with EKVX NSCLC, 102%; in the test on SN12C renal it was 101%; in the test on UO-31 renal it was 77.8%; in the test with TK-10 renal, 103%; in the test with ACHN renal it was 105%. For the same molecule, the growth with CAKI-1 renal was 85.4%; with A498 renal, 86.7%; in the test with CCRF-CEM leukemia it was 102%; with MOLT-4 leukemia, 98.2%; with SR leukemia it was 98.3%; in the test with OVCAR-8 ovarian, 101%. Moreover, the growth is 100% in the test with OVCAR-5 ovarian; 113% in the test with OVCAR-4 ovarian; 107% with SK-OV-3 ovarian; 105% in the test with IGROV1 ovarian; 115% in the test on OVCAR-3 ovarian; 95.7% in the test with HS 578T breast. The growth in the test on NCI/ADR-RES ovarian was 104%.
In the case of `CCCCn1c(-c2ccc(C(=O)O/N=C(\N)c3ccc(OC)cc3)cc2)nc(-c2ccccc2)c1-c1ccccc1`, the growth in the test with SK-MEL-2 melanoma was 52.6%; in the test with EKVX NSCLC it was -79.2% (active); with SN12C renal, -62.7% (active); in the test with UO-31 renal, -93.7% (active); in the test with TK-10 renal it was -78.8% (active); in the test on ACHN renal, -97.9% (active). Further, the growth in the test with CAKI-1 renal is -46.3% (active); in the test with A498 renal, 20.9%; in the test with CCRF-CEM leukemia it was -48.7% (active); in the test on MOLT-4 leukemia, -39.7% (active); with SR leukemia it was -47.4% (active); in the test with OVCAR-8 ovarian, -16.8% (active). Besides, the growth with OVCAR-5 ovarian is 24.1%; in the test on OVCAR-4 ovarian it was 23.1%; with SK-OV-3 ovarian it was 87%; in the test on IGROV1 ovarian, -70.2% (active); with OVCAR-3 ovarian, -6.99% (active); with HS 578T breast, -8.31% (active). Further, the growth with NCI/ADR-RES ovarian was -39.5% (active).
On to `CCOC(=O)C1=C(N)Oc2c(sc3c(C)cccc23)C1c1ccc(OC)cc1` (configuration not stated), for which the growth is 22.9% in the test on SK-MEL-2 melanoma; 88.5% with EKVX NSCLC; 39.7% in the test with SN12C renal; 41.5% in the test with UO-31 renal; 110% with TK-10 renal; 34% in the test on ACHN renal. Moreover, the growth in the test on CAKI-1 renal is 5.78% (active); in the test on A498 renal, 4.89% (active); in the test on CCRF-CEM leukemia, 24.3%; with MOLT-4 leukemia, 29.4%; with SR leukemia, 29.1%; in the test with OVCAR-8 ovarian, 46.6%. In addition, the growth is 75.9% in the test with OVCAR-5 ovarian; 65.5% with OVCAR-4 ovarian; 57.7% in the test with SK-OV-3 ovarian; 27.9% in the test on IGROV1 ovarian; 11% in the test with OVCAR-3 ovarian; 30% in the test on HS 578T breast. Further, the growth with NCI/ADR-RES ovarian was 30.8%.
Take `CCOC(=O)c1sc2ncc(-c3ccc(C)cc3)n2c1C`: the growth is 101% in the test on SK-MEL-2 melanoma; 88.4% in the test on EKVX NSCLC; 86.6% in the test on SN12C renal; 78.2% in the test with UO-31 renal; 147% with TK-10 renal; 84% with ACHN renal. Also, the growth in the test on CAKI-1 renal is 88.1%; with A498 renal it was 104%; with CCRF-CEM leukemia, 89.5%; with MOLT-4 leukemia it was 90.1%; with SR leukemia it was 112%; in the test with OVCAR-8 ovarian, 94.7%. The growth was 95.9% with OVCAR-5 ovarian; 95.4% with OVCAR-4 ovarian; 81.3% in the test on SK-OV-3 ovarian; 71.3% in the test with IGROV1 ovarian; 97.2% in the test with OVCAR-3 ovarian; 96.7% with HS 578T breast. In addition, the growth with NCI/ADR-RES ovarian is 92.9%.
With `CC([C@H]1CCC2C3CCC4C(=O)C(NC=O)=CC[C@]4(C)C3CC[C@@]21C)N(C)C` (some centres not stated), the growth in the test on SK-MEL-2 melanoma is 82.3%; in the test with EKVX NSCLC, 30.5%; in the test with SN12C renal it was 42%; in the test on UO-31 renal, -65% (active); in the test on TK-10 renal it was 84.1%; with ACHN renal it was 58.2%. Besides, the growth in the test with CAKI-1 renal was 57.6%; with A498 renal, 65.1%; with CCRF-CEM leukemia, 28.7%; in the test on MOLT-4 leukemia, 41.2%; in the test with SR leukemia it was 54.3%; in the test on OVCAR-8 ovarian, 55.9%. The growth in the test on OVCAR-5 ovarian was 93.2%; with OVCAR-4 ovarian, 6.05% (active); with SK-OV-3 ovarian it was 75.8%; with IGROV1 ovarian, 37.8%; with OVCAR-3 ovarian it was 24.6%; with HS 578T breast it was 33.6%. In the test on NCI/ADR-RES ovarian, the growth was 57.5%.
Consider `c1ccc2c(c1)Nc1ccncc1S2`, for which the growth in the test with SK-MEL-2 melanoma was 119%; in the test on EKVX NSCLC it was 73.1%; in the test on SN12C renal it was 97.6%; in the test on UO-31 renal, 78.5%; in the test on TK-10 renal it was 109%; with ACHN renal, 94.2%. In addition, the growth is 61.2% with CAKI-1 renal; 80.7% in the test on A498 renal; 117% in the test on CCRF-CEM leukemia; 142% in the test with MOLT-4 leukemia; 200% with SR leukemia; 101% in the test with OVCAR-8 ovarian. Further, the growth was 89.5% with OVCAR-5 ovarian; 93.1% in the test on OVCAR-4 ovarian; 112% in the test with SK-OV-3 ovarian; 99.4% in the test with IGROV1 ovarian; 119% in the test on OVCAR-3 ovarian; 102% with HS 578T breast. Also, the growth in the test on NCI/ADR-RES ovarian was 107%.
As for `CCN(CC)CCCNc1nc2ccccc2c2c(=O)c3cc(Cl)ccc3sc12`, the growth with SK-MEL-2 melanoma was 108%; in the test on EKVX NSCLC, 79.1%; with SN12C renal it was 66.9%; with UO-31 renal, 33.8%; in the test on TK-10 renal, 68.7%; in the test on ACHN renal, 47.3%. In addition, the growth in the test with CAKI-1 renal is 23%; in the test with A498 renal, 41.4%; with CCRF-CEM leukemia, 11.7%; with MOLT-4 leukemia it was 5.32% (active); in the test on SR leukemia, -15.7% (active); in the test on OVCAR-8 ovarian, 61.5%. The growth with OVCAR-5 ovarian was 75.5%; with OVCAR-4 ovarian it was 45.1%; in the test on SK-OV-3 ovarian, 89.3%; in the test with IGROV1 ovarian, 50.7%; in the test with OVCAR-3 ovarian, 40.5%; in the test on HS 578T breast it was 64.3%. Further, the growth in the test with NCI/ADR-RES ovarian is 74.1%.
As for `Cc1[nH]c(C(=O)Nc2ccc(C(=O)N3CCNCC3)cc2OC(C)C)c(Cl)c1Cl`, the growth in the test with SK-MEL-2 melanoma was 106%; with EKVX NSCLC it was 82.8%; with SN12C renal, 80.1%; in the test on UO-31 renal it was 47.9%; in the test with TK-10 renal, 79.2%; with ACHN renal, 67.7%. Besides, the growth in the test with CAKI-1 renal was 48.8%; in the test with A498 renal, 64.4%; in the test on CCRF-CEM leukemia, 27.7%; with MOLT-4 leukemia it was 54.1%; in the test with SR leukemia, -34.3% (active); in the test with OVCAR-8 ovarian, 87.1%. Further, the growth in the test on OVCAR-5 ovarian was 90.3%; in the test with OVCAR-4 ovarian, 81.9%; with SK-OV-3 ovarian it was 89.3%; in the test on IGROV1 ovarian, 69.5%; in the test with OVCAR-3 ovarian, 71.4%; in the test with HS 578T breast, 73%. The growth in the test on NCI/ADR-RES ovarian is 80.5%.
